Screens: PubChem, National Center for Advancing Translational Sciences (NCATS)
HT1080-NT tox: kills 2HG-producing HT-1080-NT fibrosarcoma cells | 360,000 compounds, 1.6% hits | Potency, µM (titrated, usually from 46.1 µM), inactives show top-dose activity, negative = less viability, most hits filed as cytotoxic | AID 686970 | HT-1080-NT fibrosarcoma viability, CellTiter-Glo ATP luminescence, 48 h;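 also: NT is the 2HG producing partner of a matched IDH1 knockdown line; 0% = DMSO-treated cells and -100% = media-only wells without cells; nearly all actives have a fitted effect of over 55% in size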
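Compounds were tested in concentration-response format on HT-1080-NT cells for 48 hours at 37 degrees C. Cell viability came from CellTiter-Glo luminescence; curves were classified by r2, response magnitude and activity.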
DT40 TDP1 CPT: DT40-hTDP1 cell growth loss with CPT. 420,000 compounds, 12% hits. Potency, µM (highest dose often 46.2 µM), for inactives: top-dose activity change, negative = growth inhibition, actives largely listed as inhibitors. AID 686979. chicken DT40 Tdp1-/-;hTDP1 cells + 20 nM CPT, ATP luminescence, 48 h; also: % is scaled to controls: 0 for no effect and ±100 for the full control effect; nearly all actives have a fitted effect of over 55% in size
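Cell growth measured by CellTiter-Glo luminescence after a minimum 48 h, 37 C compound exposure with 20 nM CPT in Tdp1-knockout DT40 cells stably expressing hTDP1, seeded 400/well; qHTS titration format.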
HepG2 viability: HepG2 cytotoxicity, counter-screen for TGF-b inhibitors; HepG2 CAGA-GFP viability, ATP luminescence, 18 h; 410,000 compounds, 0.76% hits; Potency, µM (doses to about 46.1 µM), inactives show at the top dose activity change, negative = cytotoxicity, hits mostly cytotoxic
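HepG2 CAGA-GFP cells (1000/well, DMEM with 1% FBS) received compound, then TGF-beta at 500 pg/mL final, and were incubated 18 hours at 37 degrees C. Viability was read by CellTiter-Glo luminescence. Media-only wells were set as complete cell-killing and DMSO as no toxicity.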
DT40 TDP1 no CPT: qHTS for Inhibitors of human tyrosyl-DNA phosphodiesterase 1 (TDP1): qHTS in cells in absence of CPT | DT40 Tdp1-/- hTDP1 cells, no CPT, ATP luminescence, 48 h | Potency, µM (titrated, usually from 46.2 µM), for inactives: top-dose activity change, negative = growth inhibition, actives largely listed as inhibitors | 420,000 compounds, 15% hits | AID 686978, 2013; also: % is scaled to controls: 0 for no effect and ±100 for the full control effect; nearly all actives have a fitted effect of over 55% in size
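Stably hTDP1-transfected Tdp1-null chicken DT40 cells were treated with library compounds minus camptothecin and grown for at least 48 hr at 37 °C, after which cellular ATP was quantified by luminescence.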
TGFb SMAD3 inh: TGF-b pathway inhibition; HepG2 CAGA-GFP TGF-b/SMAD3 reporter, GFP fluorescence, 18 h; TGF-beta stimulated, 500 pg/mL final; Potency, µM (titrated, usually from 46.1 µM), inactives show top-dose activity, negative = inhibition, actives largely listed as inhibitors; 410,000 compounds, 1.2% hits; also: % is scaled to controls: 0 for no effect and ±100 for the full control effect; nearly all actives have a fitted effect of over 65% in size
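Using HEPG2 CAGA-GFP reporter cells at 1000 cells/well, we pinned test compounds, stimulated with recombinant TGF-beta (500 pg/mL final) and measured total well GFP after 18 h.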
HT1080 IDH1KD tx: kills HT-1080 cells with IDH1 knockdown; AID 686971; HT-1080 IDH1 knockdown viability, ATP luminescence, 48 h; Potency, µM (top dose mostly 46.1 µM), for inactives: at the highest dose activity, negative = toxicity, hits mostly cytotoxic; 360,000 compounds, 2% hits;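 also: 0% = DMSO wells and -100% = cell-free medium wells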
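Knockdown cells (IDH1KD HT-1080) received compounds 2 h after plating at 750 cells/well and were kept 48 h at 37 °C in 5% FBS RPMI. A CellTiter-Glo luminescence read gave % activity for curve fitting.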
Starred values were filed as active, the others as inactive; ? = inconclusive; / = not tested or not shown; ! = a repeat was not active; [ ] = dose if it differs, or a comment. Compounds with a hit are over-represented: about 17% of the library has one in this group of screens. Calls follow the shape of the dose curve; as a rule, active = well fitted curve in the direction sought with a large enough effect; inconclusive = small, poorly fitted or top-dose-only effect, or another doubt; inactive = no such curve, though single readings can be large; an effect the other way counts as inactive or inconclusive. Potency is read from the fitted curve at half-maximal effect.

SMILES | HT1080-NT tox | DT40 TDP1 CPT | HepG2 viability | DT40 TDP1 no CPT | TGFb SMAD3 inh | HT1080 IDH1KD tx
O=C(NCc1cc(C(F)(F)F)cc(C(F)(F)F)c1)c1cc(-c2cc(F)ccc2OCC2CCCO2)n[nH]1 (stereo not drawn) | 14.4% | -14.8% | -13.1% | 5.1% | -6.9% | 7.8%
O=C(Nc1ccc(O)c(C(=O)O)c1)c1ccc2c(c1)C(=O)N(CC1CCCO1)C2=O (stereo not drawn) | 7.2% | -4.4% | 3.8% | -0.4% | -10.4% | 5.4%
COC(=O)c1ccc(NC(=O)CC2C(=O)N(c3cccc(OC)c3)C(=O)N2Cc2cccc(OC)c2)cc1 (stereo not drawn) | / | ? | -15.1% | 14.6µM* | -21.0% | /
Cc1ccc(NC(=O)NCc2c(-n3cccc3)sc3c2CCCC3)c(Cl)c1 | / | ? | 9.6% | 23.1µM* | 2.2% | /
Cc1ccc(NC(=O)C2CCN(S(=O)(=O)c3ccc4c(c3)CCCC(=O)N4)CC2)cc1N(C)C | -12.2% | ? | -22.5% | -20.8% | -1.9% | -9.6%
CCCCCCCCSc1nnc(/N=C/N(C)C)s1 | -5.2% | 20.7% | 6.2% | -3.6% | 16.4% | 2.6%
Cc1cc(/C=N/NC(=O)c2cccs2)c(C)n1-c1ccccc1 | ? | 16.4µM* | -24.5% | 13µM* | -6.4% | ?
Cc1ccc(CN2C[C@@H](Sc3nc(C)cc(C)n3)C[C@H]2C(=O)N2CCN(c3ccccc3F)CC2)cc1 | / | -10.8%[9.04 µM] | / | ? | / | /
O=C(c1ccc(Cl)c(S(=O)(=O)N2CCOCC2)c1)N1CCN(c2ccccc2)CC1 | -3.3% | ? | -14.2% | ? | -1.5% | 0.7%
O=C(NC(=S)Nc1ccc2oc(=O)ccc2c1)c1cc2ccccc2o1 | 20.5% | -3.6% | 5.1% | -21.5% | -1.8% | 14.5%
CCOc1ccc(C(=O)NCC(c2cccs2)N2CCOCC2)cc1 (stereo not drawn) | 5.2% | -13.7% | 4.1% | -2.2% | -0.3% | 5.0%
CCOC(=O)c1ccc(NC(=O)C2CCCN(c3ccc(Sc4ccc(C)cc4)nn3)C2)cc1 (stereo not drawn) | / | ? | 0.6% | 8.2µM* | -8.6% | /
COc1ccccc1/C=C/C(=O)Nc1ccc2c(c1)OCCO2 | -23.9% | 8.2µM* | 8.1% | 10.3µM* | -19.8% | ?
O=C(NC1CCCC1)c1ccc2c(c1)N(Cc1ccc(C(F)(F)F)cc1)C(=O)c1ccccc1S2 | / | 20.6µM* | -23.9% | 9.2µM* | ? | /
COc1cccc(CN2CCNC(=O)C2CC(=O)NCCCC2CCCC2)c1OC (stereo not drawn) | -1.6% | -24.4% | 4.2% | -28.1% | 0.6% | 8.0%
Cn1c(=O)c2c(SC3CCCC3)nc(C3CC3)nc2n(C)c1=O | 8.2% | ? | -11.1% | 20.6µM* | -2.1% | 3.4%
Oc1cccc2c(CC(O)c3c[nH]c4ccccc34)ccnc12 (stereo not drawn) | / | ? | -3.2% | 11.2µM* | ? | /
CC(C)C(=O)Nc1cccc(C(=O)Nc2nnc(CC(C)(C)C)s2)c1 | / | -21.0% | -17.3% | ? | -22.9% | /
Cc1ncc2c(c1CNC(=O)c1ccccc1F)CCN(C(=O)c1ccccc1-n1cccn1)C2 | / | 11.0%[9.04 µM] | / | -28.6% | / | /
O=C(NCC(c1ccco1)N1CCc2ccccc2C1)C(=O)Nc1ccccc1F (stereo not drawn) | 6.2% | -54.8% | 7.6% | -82.3% | -4.8% | -3.6%
CSCc1c(C(=O)Nc2ccc(N3CCOCC3)cc2)oc2ccccc12 | -0.5% | -18.0% | -2.8% | -24.2% | 4.8% | -4.4%
Cc1ccccc1C(=O)N=c1sccn1C | -0.8% | -1.4% | -14.1% | 3.26µM* | -9.2% | -4.2%
COc1ccc(N(C)S(=O)(=O)c2cccc(C(=O)N3CCN(Cc4ccc5c(c4)OCO5)CC3)c2)cc1 | -1.3% | 23.1µM* | -37.9% | 18.4µM* | ? | -20.3%
CC(C)Sc1nc2c(c(=O)[nH]c(=O)n2C)n1Cc1ccc(Cl)cc1 | -23.3% | ? | -8.4% | 25.9µM* | 1.8% | -20.0%
Cc1cc(C)c2[nH]c(=O)c(C(c3nnnn3CC3CCCO3)N3CCCC(C)C3)cc2c1 (stereo not drawn) | 1.1% | 18.4µM* | -0.4% | ? | -2.5% | 1.3%
SMILES | HT1080-NT tox | DT40 TDP1 CPT | HepG2 viability | DT40 TDP1 no CPT | TGFb SMAD3 inh | HT1080 IDH1KD tx
COc1cccc(C2CC(c3cccs3)=NN2C(=O)CSc2nc3c(cnn3-c3ccc(F)cc3)c(=O)[nH]2)c1OC (stereo not drawn) | 16.1% | 23.1µM* | -15.8% | 23.1µM* | 0.7% | -0.4%
Cc1nn(-c2ccc(N3CCCC3)nn2)c(C)c1CCC(=O)N1CCN(c2ccccc2)CC1 | / | ? | -17.9% | ? | ? | /
CCc1ccc(CN2CCc3nc(N4CCN(CC)CC4)ncc3C2)cc1 | / | ? | -7.5% | 16.4µM* | -28.2% | /
COc1cc(C=C2C(=O)OC(C)(C)OC2=O)ccc1OCC(=O)Nc1ccccc1 | -6.7% | 4.3% | -3.1% | -2.6% | 6.2% | -11.7%
Cc1ccccc1Cn1nnc2sc3c(c2c1=O)CCCC3 | / | ? | -39.4% | ? | ? | /
CC1CCC2(CC1)NC(=O)N(Cc1cccc(C(F)(F)F)c1)C2=O (stereo not drawn) | -5.1% | 18.4µM* | 2.2% | ? | 4.2% | -16.9%
C/C(=N/OC(=O)c1ccc(C)cc1)c1ccc(N2C(=O)C3CCCCC3C2=O)cc1 (stereo not drawn) | 6.1% | ? | -2.2% | 16.4µM* | -4.3% | 2.0%
CC(C)CNc1ncnc2c1ncn2[C@H]1CN(Cc2ccco2)C[C@@H](CO)O1 | 8.8% | -28.5% | 10.2% | -25.1% | 16.6% | 7.2%
CCc1nc(N2CCN(C(=O)c3ccco3)CC2)c2oc3ccccc3c2n1 | ? | 20.6µM* | -19.5% | 20.6µM* | 1.1% | ?
Cc1ccc(NC(=O)/C=C\C(=O)N(c2ccc(C(C)C)cc2)C(C(=O)NCc2ccco2)c2ccc(F)cc2)cc1 (stereo not drawn) | / | 14.6µM* | -41.0% | 18.4µM* | 6.31µM* | /
COCCN1CCN(C(=O)C2CCC(=O)N(Cc3cccc(C(F)(F)F)c3)C2)CC1 (stereo not drawn) | 0.5% | -4.3% | 1.5% | 4.8% | 5.5% | 7.4%
Cc1ccccc1NC(=O)C(=O)NCc1ccccn1 | 10.7% | -3.7% | 1.9% | 19.8% | 44.7% | 4.7%
CCCCOc1ncnc2c1[nH]c1ccc(C)cc12 | ? | ? | -19.8% | 20.6µM* | 0.0% | 4.61µM*
O=C(NCCCNc1ccc(C(F)(F)F)cc1[N+](=O)[O-])c1ccc(F)cc1 | 2.1% | 16.4µM* | -3.1% | 23.1µM* | 2.2% | -2.4%
